The values below come from article PMC7819943, “Rice protein-binding microarrays: a tool to detect cis-acting elements near promoter regions in rice”.

Whole data set: some 35,000 sequences, median “fluorescence intensity (a.u.)” near 10,000, cut for the highest 2% near 52,000. Only a selection was taken, and the highest values are over-represented in it overall.

For the assay, the target named is T1, OsWOX13 (Oryza sativa, UniProt Q5QMM3 1-267).
T1 sequence: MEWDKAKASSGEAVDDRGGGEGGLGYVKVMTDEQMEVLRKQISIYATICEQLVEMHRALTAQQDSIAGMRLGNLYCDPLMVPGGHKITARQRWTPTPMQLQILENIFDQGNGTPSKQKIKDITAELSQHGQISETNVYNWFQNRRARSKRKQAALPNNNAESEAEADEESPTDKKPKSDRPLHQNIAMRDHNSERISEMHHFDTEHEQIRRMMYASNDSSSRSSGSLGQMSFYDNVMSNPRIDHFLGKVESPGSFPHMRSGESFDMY
The experiment in a line: protein-binding microarray (RPBM); PBS, 2% BSA, 51.3 ng/ul salmon testes DNA, 50 uM zinc acetate, 200 nM TF, 25 C, 1 h; high values mean tight binding. As to conditions: protein: recombinant; tags: N-terminal polyhistidine and DsRed monomer fusion (pET32a); label: CyDye5-dUTP incorporated in the synthesized complementary strand; 3' TTTTT single-stranded linker to array surface; dsDNA, one strand shown. In a few lines:
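In PBS with 2% BSA, salmon testes DNA and 50 µM zinc acetate, 200 nM protein was incubated on a custom Agilent array at 25 °C for 1 h and then washed off. The array had been made double-stranded by primer extension with Cy5-dUTP and blocked with 2% BSA. The proteins were transcription factors fused N-terminally to polyhistidine and DsRed, expressed in E. coli BL21-CodonPlus and purified on Ni–NTA. The binding signal is per-feature fluorescence intensity (arbitrary units) from an Axon 4000B scanner.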
Turning to “CTTCTAATTATTTGATATTAGGTCATTCTCTAATATTCACCGGAGTCACCTAGTGCAG”, the binding signal is 21400 fluorescence intensity (a.u.).

As to “GATGATGTGACTGAAAAGTTGTATGTGTATGACATATTGACGGAGTCACCTAGTGCAG”, the binding signal is 11500 fluorescence intensity (a.u.).

Consider “AAAATAAACAAATCTATCCACTAACAATTTGACATGATATCGGAGTCACCTAGTGCAG”, for which the binding signal is 7240 fluorescence intensity (a.u.).

With “CAAATTCCAATCATCTCCAAAACCACTTCGCAAATAAATTCGGAGTCACCTAGTGCAG”, the binding signal was 17900 fluorescence intensity (a.u.).

Consider “ACAAGTTGATGGGGACACTTTTCTTATGTAGTATATAATTCGGAGTCACCTAGTGCAG”, for which the binding signal was 3270 fluorescence intensity (a.u.).

As for “TTCTGATTTGCCCCTATCTTATTGAGATTGCTTGTGTGATCGGAGTCACCTAGTGCAG”, the binding signal is 30600 fluorescence intensity (a.u.).

As to “GTGATTGGCGCGATCCGTGCGCTTGCCGTCTTGCCGGCGTCGGAGTCACCTAGTGCAG”, the binding signal was 30100 fluorescence intensity (a.u.).

For “GCTCCTAACCAATCAGCGCACCCATCGTCCCAAAATCCCCCGGAGTCACCTAGTGCAG”, the binding signal was 8480 fluorescence intensity (a.u.).

“CTGATTTGCAGTTCGTTCGTGCCTCTCACAATCAAACCCCCGGAGTCACCTAGTGCAG”: the binding signal is 14300 fluorescence intensity (a.u.).

With “TCTGATTGACGGTGTTTGCAAGCAGAGTTCCTCTTCTTGGCGGAGTCACCTAGTGCAG”, the binding signal was 61500 fluorescence intensity (a.u.).

In the case of “TTGACATAATATAATCATGTGATATCTTATTGTAAAGATTCGGAGTCACCTAGTGCAG”, the binding signal was 10400 fluorescence intensity (a.u.).

For “GATTTTGATAGGAATGTAAGTATAAAACAGAGGATTGTAACGGAGTCACCTAGTGCAG”, the binding signal was 3360 fluorescence intensity (a.u.).

Turning to “ATGGTTGATTGCTTGATCAAGGCATGCATCACTTGCTATGCGGAGTCACCTAGTGCAG”, the binding signal was 55800 fluorescence intensity (a.u.).

Take “GCTGATTGCCATTGATTCATATTCATTGTGTGCCATCTGGCGGAGTCACCTAGTGCAG”: the binding signal was 58800 fluorescence intensity (a.u.).

“TTCAATTGATGTTCTTGCTTGCAAGTTGCAACGAGATTTGCGGAGTCACCTAGTGCAG”: the binding signal was 7920 fluorescence intensity (a.u.).

On to “GTTGATGGGCAGCTTAATTACGGCCCGCCTGTTTAGCCAACGGAGTCACCTAGTGCAG”, for which the binding signal is 17500 fluorescence intensity (a.u.).

“ATAATAATTAGTCATAAAGACAAGTGCTTATGCCCACTTACGGAGTCACCTAGTGCAG”: the binding signal is 16700 fluorescence intensity (a.u.).

With “TAATCAATTAAGAAATTAATTAATCCTTTGCTCCCTGATTCGGAGTCACCTAGTGCAG”, the binding signal was 54400 fluorescence intensity (a.u.).

“TCACAATAGATAATTTATTCACTGAAAATTTTAGTTTTGGCGGAGTCACCTAGTGCAG”: the binding signal was 11100 fluorescence intensity (a.u.).

As to “TGGAAGTCAAGTCACTAATTGGAAGAAGATGGTGATAATGCGGAGTCACCTAGTGCAG”, the binding signal was 16600 fluorescence intensity (a.u.).

For the sequence “TGCAGTGATAATTTAGGATTATTTAAGATTTGCACAGTGGCGGAGTCACCTAGTGCAG”, the binding signal is 12500 fluorescence intensity (a.u.).

As to “AATATAAATTAAATTTTATTTGCTAAAATTAATATCATTGCGGAGTCACCTAGTGCAG”, the binding signal is 15000 fluorescence intensity (a.u.).

As for “TACAACAAATCAATAATACTCAATTTCCATGTAGTTTGATCGGAGTCACCTAGTGCAG”, the binding signal was 7890 fluorescence intensity (a.u.).

With “TGGGTAGGGGCAGTTAATTGGGAGGGAATTCCTCCTTCACCGGAGTCACCTAGTGCAG”, the binding signal was 8890 fluorescence intensity (a.u.).

As for “AAGAATTGATAGATGAAACGTGATTAGATACTAACTATACCGGAGTCACCTAGTGCAG”, the binding signal is 41200 fluorescence intensity (a.u.).

Take “ATGGCTGGGTTGATTGATATGGAGTACAAACTAAGTGTAGCGGAGTCACCTAGTGCAG”: the binding signal is 25000 fluorescence intensity (a.u.).

As to “ATCTGATTCGTGATTAATTAGTAATTAATTAATCTTTACTCGGAGTCACCTAGTGCAG”, the binding signal was 61000 fluorescence intensity (a.u.).

Regarding “TGCTTAATTAATTATGTGCTAATGAGGTCTTTCATTTTACCGGAGTCACCTAGTGCAG”, the binding signal was 56100 fluorescence intensity (a.u.).

In the case of “TTTCAGCACATCATTCCAATTTCAATCATATTTCCAAACTCGGAGTCACCTAGTGCAG”, the binding signal was 4200 fluorescence intensity (a.u.).

With “CACATTCAGTTCTAGATTAATTTATTTTGGATGAATGTATCGGAGTCACCTAGTGCAG”, the binding signal is 6060 fluorescence intensity (a.u.).

As to “CTAAATTGAATCTATCCACTTTGCCTCCTAAACTCACCCCCGGAGTCACCTAGTGCAG”, the binding signal is 54600 fluorescence intensity (a.u.).

As for “TATATTTAATTATTGATTTGATGTAACCAATTTAGTATTACGGAGTCACCTAGTGCAG”, the binding signal is 23400 fluorescence intensity (a.u.).

Turning to “ATGATAACTGATTGCAATAAGGTTAGGATGTTGTCACACCCGGAGTCACCTAGTGCAG”, the binding signal was 52900 fluorescence intensity (a.u.).

As to “CGTACCAGCTGATTGATGGTGTCACTCACCAAATGTTCTTCGGAGTCACCTAGTGCAG”, the binding signal was 34300 fluorescence intensity (a.u.).

With “GATAATTTGAACCATAGATTTATCATTCAAAGGCTATAAACGGAGTCACCTAGTGCAG”, the binding signal is 9720 fluorescence intensity (a.u.).

Regarding “ACACTAATAGGTCATGTCCATTTCCATCCCATTTCCATTGCGGAGTCACCTAGTGCAG”, the binding signal was 7050 fluorescence intensity (a.u.).

Turning to “ACTATTGGAGTATGGTGCGTGATTGTCCACAATTTATTCACGGAGTCACCTAGTGCAG”, the binding signal is 3150 fluorescence intensity (a.u.).

On to “AACTAATTGTTTCTTCAGACTTCTTCAGAGCATTCTCCAGCGGAGTCACCTAGTGCAG”, for which the binding signal is 36800 fluorescence intensity (a.u.).

With “TCAATTAATATATAATTGGCATTGGGTTTGATCATCTCTGCGGAGTCACCTAGTGCAG”, the binding signal was 50700 fluorescence intensity (a.u.).

Regarding “CCATGTGATTGACGATGCTCTTATTAACTTCTAACTTGACCGGAGTCACCTAGTGCAG”, the binding signal was 47000 fluorescence intensity (a.u.).

With “TATTTAAATTCAAATTGAAATTCAAATTTAAATCGGATATCGGAGTCACCTAGTGCAG”, the binding signal was 16800 fluorescence intensity (a.u.).

As for “AATTAATCATGCGTTAATGGACCGTTCCGTTTTCCGTGTTCGGAGTCACCTAGTGCAG”, the binding signal is 20900 fluorescence intensity (a.u.).

Consider “CATGATTAGCCATAAGTGCTACAGTAACCCACATGTGCTACGGAGTCACCTAGTGCAG”, for which the binding signal is 34300 fluorescence intensity (a.u.).

As to “TTTTGATTGAAGACACACCTATTGTCGCGAATACTGCTAACGGAGTCACCTAGTGCAG”, the binding signal was 40500 fluorescence intensity (a.u.).

On to “CAAACTAGATTTGTTGCTAAATTGAATTGTTATGTCATTACGGAGTCACCTAGTGCAG”, for which the binding signal was 22800 fluorescence intensity (a.u.).

Take “TGGAGGGATTTGATTTGGAAAGGATTTGGATTCGGGATTGCGGAGTCACCTAGTGCAG”: the binding signal is 3870 fluorescence intensity (a.u.).

For the sequence “GATCATTTCAGTGATTAATTTAATTGGAAAAGTAATTCAACGGAGTCACCTAGTGCAG”, the binding signal is 6700 fluorescence intensity (a.u.).

With “TATTAATTAATTAACCTTAATTAATAAACAGGCAAAAGAACGGAGTCACCTAGTGCAG”, the binding signal is 40700 fluorescence intensity (a.u.).

On to “ACTATTATATTGATCAATTGATTACATAATTCACGTGTCGCGGAGTCACCTAGTGCAG”, for which the binding signal was 43700 fluorescence intensity (a.u.).

In the case of “CAGCCGGATTGATTGCGTAGCTGTGTGCAAGGCTGGGCGACGGAGTCACCTAGTGCAG”, the binding signal is 35900 fluorescence intensity (a.u.).

Turning to “CAAACTAATAATTTGGCTTTTGGCTTCTGCTGAAGCAAGTCGGAGTCACCTAGTGCAG”, the binding signal is 4830 fluorescence intensity (a.u.).

For “TCATGATTAAGATGGGCTCACTATGTAATTTTATTTATAACGGAGTCACCTAGTGCAG”, the binding signal was 8240 fluorescence intensity (a.u.).

As for “AAGATTGGATTCGCTGCAATACCATCACTAAACTCGGCTTCGGAGTCACCTAGTGCAG”, the binding signal is 12800 fluorescence intensity (a.u.).

Regarding “CTGACTGGCTCTGATTAATTAATTGATGATCGATCGAGCGCGGAGTCACCTAGTGCAG”, the binding signal was 49800 fluorescence intensity (a.u.).
